Data on 17 compounds can be found in PubChem BioAssay (NCATS).

The structures appear in SMILES notation. Several values for one entry are separate records, joined by “and”; a condition that tells them apart may be missing. Identical values can stand only once. Unmarked numbers belong to inactive results. Records with an inconclusive call do not appear. Activity calls are given as the source filed them. Unless noted, calls come from the whole dose curve; as a rule, active = well fitted curve in the direction sought with a large enough effect; inconclusive = small, poorly fitted or top-dose-only effect, or another doubt; inactive = no such curve, though single readings can be large; an effect the other way counts as inactive or inconclusive.

One test relates to SKOV3. Put plainly: Primary qHTS to identify gynecologic anti-cancer compounds using libraries of approved drugs and bioactive compounds (AID 1345084). Note: % is set by controls: 0 for no effect and ±100 for the full control effect; nearly all actives have a fitted effect of over 55% in size. The conditions noted are these: Gynecologic cancer cell panel viability, ATPlite luminescence, 48 h; series mostly up to 57.5 µM. The essentials: (§1)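 Five-concentration response, 48 h; readout is ATP-driven luciferase luminescence.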
In general terms: Quantitative high-throughput screening tests each substance at several concentrations.

The next test has as its system Tov-21-G. The test is described as above. The settings on record: Gynecologic cancer cell panel viability, ATPlite luminescence, 48 h; series mostly up to 57.5 µM. The essentials:
as §1
A general note: ATP-based viability assays read luminescence as a measure of living cells.

The test system of the next test is Tov112D. The test is described as above. The conditions noted are these: Gynecologic cancer cell panel viability, ATPlite luminescence, 48 h; series mostly up to 57.5 µM. The essentials: as §1
Test [1] can be described thus: Drug repurposing screens with cells derived from glioblastoma tumor samples (AID 1345199). For activity, negative = cell killing: % is set by controls: 0 for no effect and ±100 for the full control effect. Note: nearly all actives have a fitted effect of over 40% in size. Note: potency is the fitted concentration of half-maximal effect. The conditions noted are these: GBM patient neurospheres viability, ATP luminescence, 48 h. The essentials: (§2)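 Four patient lines of CD133+ GBM neurospheres were screened at several concentrations; hits were retested in those lines plus three slower-growing GBM lines, using 48-hour treatment and ATP-based viability.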

In a further test the test system is astro. The description is as above. The settings on record: viability, ATP luminescence, 48 h; series mostly up to 45.9 µM. The method, boiled down: as §2
In test [2] the target is Nuclear receptor subfamily 1 group I member 2 (Rattus norvegicus) (UniProt Q9R1A7). Put plainly: qHTS assay for small molecule activators of the rat pregnane X receptor (rPXR) signaling pathway (AID 651751; call rule not given here; note: 0% is about no effect). The settings on record: rPXR reporter cells, luciferase (One-Glo), 24 h.
Test [3] in a line: qHTS assay for small molecule activators of the human pregnane X receptor (PXR) signaling pathway (AID 720659; call rule not given here; note: 0% is about no effect).
The mark [4] stands for this setting: at 21.2 µM (top of the series), tumour line B.
[5] abbreviates: at 45.9 µM (top of the series), tumour line B.
Setting [6] is: at 45.9 µM (top of the series), tumour line D.
Where [7] appears, read: at 46.1 µM (top of the series), tumour line C.

Chain of Nuclear receptor subfamily 1 group I member 2 (Rattus norvegicus) (Q9R1A7 whole entry, looked up): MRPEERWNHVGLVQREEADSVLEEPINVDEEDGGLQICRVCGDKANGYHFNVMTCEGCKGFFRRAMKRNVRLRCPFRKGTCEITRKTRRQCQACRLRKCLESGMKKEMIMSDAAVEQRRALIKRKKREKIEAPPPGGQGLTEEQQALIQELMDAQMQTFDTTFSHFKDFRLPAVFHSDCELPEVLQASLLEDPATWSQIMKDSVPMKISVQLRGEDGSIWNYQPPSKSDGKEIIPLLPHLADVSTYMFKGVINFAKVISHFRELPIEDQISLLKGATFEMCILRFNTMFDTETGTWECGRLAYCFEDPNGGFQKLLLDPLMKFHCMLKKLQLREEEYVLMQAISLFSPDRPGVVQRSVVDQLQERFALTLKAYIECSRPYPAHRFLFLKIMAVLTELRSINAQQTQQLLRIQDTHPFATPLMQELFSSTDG

On to `O=c1[nH]c(=O)n([C@H]2C[C@H](O)[C@@H](CO)O2)cc1I`, for which the outcome in the test with SKOV3, with Tov-21-G, with Tov112D and with astro was inactive. Further, the activity, negative = cell killing in test [1] (at 20 µM (top of the series), tumour line C) was -27.4%; in test [1] (setting [4]), -17%; in test [1] (at 21.3 µM (top of the series), tumour line A) it was -18.1%.
As for `Nc1c2c(nc3c1CCC3)CCCC2`, the compound was classed as inactive with SKOV3, in the test on Tov-21-G, in the test on Tov112D and in the test on astro. Also, the activity, negative = cell killing in test [1] (setting [5]) is -2.28%; in test [1] (setting [6]) it was -13.4%; in test [1] (setting [7]), -27.2%.
Take `Cc1cccc(C)c1NC(=O)CC12CCCN1CCC2`: the compound was classed as inactive in the test with SKOV3, in the test with Tov-21-G, in the test on Tov112D and in the test with astro. Moreover, the activity, negative = cell killing in test [1] (setting [5]) was -10.6%; in test [1] (setting [6]), -15.8%.
With `NNc1nnc(NN)c2ccccc12`, the result with SKOV3, with Tov-21-G, with Tov112D and with astro was inactive. Besides, the results for the activity, negative = cell killing in test [1] (setting [5]), in test [1] (setting [6]) and in test [1] (setting [7]) were -9.47%, -12.6% and -17.6%, respectively.
With `CCCCCCCCCCCCCCCCN`, the call in the test on SKOV3, in the test with Tov-21-G, in the test with Tov112D and with astro was inactive. Further, the activity, negative = cell killing is -8.19% in test [1] (setting [5]), -19.2% in test [1] (setting [6]) and -20.5% in test [1] (setting [7]).
For the compound `COc1ccc(C(=O)NCc2ccc(OCCN(C)C)cc2)cc1OC`, the outcome in the test on SKOV3, with Tov-21-G, with Tov112D and in the test with astro was inactive. Also, the activity, negative = cell killing in test [1] (setting [5]) is -21.3%; in test [1] (setting [6]), -4.36%.
As to `O=C(O)CCCc1ccccc1`, the outcome in the test on SKOV3, in the test with Tov-21-G, in the test on Tov112D and in the test with astro was inactive. The activity, negative = cell killing in test [1] (setting [5]) is -2.94%; in test [1] (setting [6]), -2.78%; in test [1] (setting [7]), -9.45%.
`CC[N+](CC)(CC(=O)Nc1c(C)cccc1C)Cc1ccccc1`: the call (with SKOV3; in the test with Tov-21-G; in the test on Tov112D; in test [3]) was inactive. Moreover, the figures for the activity, negative = cell killing in test [1] (setting [5]), in test [1] (setting [6]) and in test [1] (setting [7]) were -20.4%, -18.5% and -28%, respectively. The max response in test [2] is 0.531%.
Consider `COC(=O)c1ccc(O)cc1`, for which the compound was classed as inactive (with SKOV3; in the test with Tov-21-G; in the test on Tov112D; in the test with astro; in test [3]). Besides, the activity, negative = cell killing is -4.62% in test [1] (setting [5]), -7.84% in test [1] (setting [6]) and -1.97% in test [1] (setting [7]). Further, the max response in test [2] is -3.01%.
On to `CCCCCCCCCCOc1cc2c(=O)c(C(=O)OCC)c[nH]c2cc1OCC`, for which the values for the activity change, negative = cytotoxicity in the test on SKOV3, in the test on Tov-21-G and in the test on Tov112D were 0.739% [at 6.55 µM], 1.05% [at 6.55 µM] and -6.94% [at 6.55 µM], respectively. In addition, the results for the activity, negative = cell killing in test [1] (setting [5]), in test [1] (setting [6]) and in test [1] (setting [7]) were 2.17%, -20.1% and -26.1%, respectively. Further, the outcome in the test on astro was inactive.
With `O=c1[nH]c2cc(C(F)(F)F)c(N3CCOCC3)cc2n(CP(=O)(O)O)c1=O`, the call with SKOV3, in the test on Tov-21-G, in the test with Tov112D and in the test with astro was inactive. The activity, negative = cell killing was -1.62% in test [1] (setting [5]), -2.48% in test [1] (setting [6]) and -20.3% in test [1] (setting [7]).
Turning to `CC1CCN(CCCC(=O)c2ccc(F)cc2)CC1`, the compound was called inactive with SKOV3, in the test with Tov-21-G, in the test with Tov112D and with astro. Moreover, the activity, negative = cell killing in test [1] (setting [5]) is -15.8%. Besides, the Potency in test [1] (tumour line A) was 10 µM (active).
Turning to `Cc1cc(C)nc(NS(=O)(=O)c2ccc(N)cc2)n1`, the compound was called inactive with SKOV3, with Tov-21-G, in the test with Tov112D and with astro. Further, the activity, negative = cell killing in test [1] (setting [5]) was -8.37%; in test [1] (at 46 µM (top of the series), tumour line A) it was -19.9%; in test [1] (setting [7]) it was -16.8%. Further, the max response in test [2] is 4.51% and 0.319%.
For the compound `CCCCCCCCCCCCCCCCCCO`, the compound was classed as inactive (with SKOV3; in the test with Tov-21-G; in the test with Tov112D; in the test with astro; in test [3]). Also, the results for the activity, negative = cell killing in test [1] (setting [5]), in test [1] (setting [6]) and in test [1] (setting [7]) were -13.2%, -6.74% and -1.06%, respectively. Further, in test [2], the max response was 0.797%.
Regarding `O=S1(=O)OC(c2ccc(O)cc2)(c2ccc(O)cc2)c2ccccc21`, the compound was classed as inactive with SKOV3, in the test with Tov-21-G, in the test with Tov112D and in the test with astro. For the same compound, the results for the activity, negative = cell killing in test [1] (setting [5]), in test [1] (setting [6]) and in test [1] (setting [7]) were -17.4%, -14.4% and 11.5%, respectively.
For `O=C(OOC(=O)c1ccccc1)c1ccccc1`, the result (in the test on SKOV3; with Tov-21-G; in the test on Tov112D; with astro; in test [3]) was inactive. The activity, negative = cell killing is -7.59% in test [1] (setting [5]), -7.12% in test [1] (setting [6]) and -4.84% in test [1] (setting [7]). Moreover, the max response in test [2] was -0.865%.
Consider `COc1ccc2cc(CCC(C)=O)ccc2c1`, for which the outcome in the test on Tov-21-G and with Tov112D was inactive. Moreover, the activity, negative = cell killing in test [1] (setting [4]) was -27.9%.
